53 compounds from ChEMBL document CHEMBL3988442, “University of Dundee, Small-Polar-MMV Screening Library” (2021) can be followed below.

The campaign covered roughly 48,000 compounds. About 13,000 (27%) showed an effect of 50% or more. This is one part of the list.

For the experiment, the system named is Wolbachia pipientis. The experiment is described as follows: Anti-Wolbachia Cell-Based Screen. The class given is functional. Also on record: scale not given: in the data most compounds retested in dose-response had high values. To be noted: 5 µM.
As for `Cc1ccnc(N2CCC(NCCOc3ccccc3)CC2)n1`, the “Percent Effect” value is -3.135%.

For `O=C1[C@H]2CN(c3cnccn3)C[C@H]2CN1CC1CC1`, the “Percent Effect” value is -18.33%.

For the compound `CC(C)(C)c1ccc(C2(C(=O)NCCCS(C)(=O)=O)CC2)cc1`, the “Percent Effect” value was -6.927%.

`COc1ccccc1C(C)CNC(=O)c1[nH]ncc1Br` (stereo not drawn): the “Percent Effect” value is given as 42.12%.

Turning to `Cc1cc(NC(=O)NCCc2ccc(S(N)(=O)=O)cc2)n(C)n1`, the “Percent Effect” value was found to be -16.74%.

As for `COc1ccc(CN2C[C@@H]3CN(CCO)C[C@@H]3C2=O)cc1`, the “Percent Effect” value is given as -4.847%.

Consider `Cc1cnn(CCC(=O)N2CCCN(c3ccccc3C#N)CC2)c1`, for which the “Percent Effect” value is recorded as 106.5%.

`COc1ccc(C)cc1NC(=O)CNc1ccn(CC(N)=O)n1`: the “Percent Effect” value was -13.27%.

Turning to `c1csc(CN2CCCN(c3ccc(Cn4ccnc4)cn3)CC2)c1`, the “Percent Effect” value worked out at 106.4%.

Regarding `CCC[C@H]1CN(c2nc(CO)cs2)C[C@@H]1NC(=O)C1(COC)CC1`, the “Percent Effect” value came to 96.14%.

With `COCCOc1ccc(NCc2cccc3cn[nH]c23)cn1`, the “Percent Effect” value was -20.32%.

`COCC1CN(S(=O)(=O)c2ccccc2)Cc2ncnn2C1` (stereo not drawn): the “Percent Effect” value was 2.623%.

Consider `Cc1nnc(CSc2ccccn2)o1`, for which the “Percent Effect” value is listed as -5.067%.

With `CN(Cc1ccccc1)C(=O)[C@@H]1Cc2[nH]cnc2CN1C`, the “Percent Effect” value was 13.33%.

Regarding `Cn1cnc(S(=O)(=O)NCCCN2CCCCCC2=O)c1Cl`, the “Percent Effect” value was 103.8%.

With `COc1cc([C@@H]2N[C@H](c3nccs3)Cc3ccsc32)cc(OC)c1OC`, the “Percent Effect” value is on record as 111.7%.

Regarding `O=C(NCCCN1CCCC1=O)c1ccc(-n2ccc3ccccc32)s1`, the “Percent Effect” value is 114.9%.

`COCCCNC(=O)Nc1cccc2ncccc12`: the “Percent Effect” value is on record as 3.143%.

With `CC(C)CC(=O)N1CC(=O)c2sc(NCCc3ccccc3)nc2C1`, the “Percent Effect” value is given as 112.3%.

Consider `O=C(CCc1ccccc1)C1CCCN(C(=O)c2ncc(F)cc2F)C1` (stereo not drawn), for which the “Percent Effect” value is given as -13.78%.

With `CC1(Cc2cccnc2)NCCc2[nH]cnc21` (stereo not drawn), the “Percent Effect” value is 0.4171%.

Turning to `Nc1cc(C(=O)N2C[C@H]3CC[C@@H]2CN(Cc2cccnc2)C3)ccn1`, the “Percent Effect” value is on record as -14.93%.

As to `CCC(CC)n1nc(C)cc1NC(=O)C1CCCO1` (stereo not drawn), the “Percent Effect” value was 0.9599%.

For the compound `NC(=O)c1ccc(S(=O)(=O)NC2CCN(Cc3ccccc3)C2=O)cc1` (stereo not drawn), the “Percent Effect” value was -1.969%.

`CCC(CO)N(Cc1ccsc1)Cc1ccccc1C(=O)O` (stereo not drawn): the “Percent Effect” value is listed as 6.266%.

As for `CCOc1ccc(NC(=O)NC2CCc3[nH]ncc3C2)cn1` (stereo not drawn), the “Percent Effect” value is given as -9.557%.

In the case of `COc1cccc(CC(=O)NCc2cnc(C)nc2C2CCCN2C)c1` (stereo not drawn), the “Percent Effect” value was determined as 116.5%.

As for `Cn1ncc2c(N3CCCC(C)(O)C3)nc(C(C)(C)C)nc21` (stereo not drawn), the “Percent Effect” value turned out to be -0.5703%.

For the compound `Cc1csc(CN2CC[C@H]3C[C@H](c4nnc(C)[nH]4)O[C@@H]3C2)n1`, the “Percent Effect” value is 1.224%.

Regarding `Cc1ccnc(N2CCCC(c3noc(C(C)C)n3)C2)n1` (stereo not drawn), the “Percent Effect” value amounted to 19.69%.

For the compound `CCO[C@@H]1CN(S(=O)(=O)c2cn(C)cn2)[C@@H]2CCCO[C@@H]21.O=C(O)C(F)(F)F`, the “Percent Effect” value is reported as -6.587%.

Regarding `O=C1CC2(CCCCN2C(=O)c2ccoc2)CN1Cc1ccccc1` (stereo not drawn), the “Percent Effect” value is given as -18.39%.

As to `NC(=O)CCCNC(=O)COc1ccccc1C(F)(F)F`, the “Percent Effect” value is 8.512%.

Consider `CS(=O)(=O)c1cccc(C(=O)NCC2Cc3ccccc3O2)c1` (stereo not drawn), for which the “Percent Effect” value is reported as -50.83%.

Turning to `Cc1ccc(CN(C)C(=O)CN2CCCC(Cn3cncn3)C2)cc1` (stereo not drawn), the “Percent Effect” value is reported as 90.35%.

For `Fc1ccccc1C(CNc1ccncn1)N1CCCC1` (stereo not drawn), the “Percent Effect” value is listed as 123.2%.

For `Cc1nc(C2CCN(C(=O)c3cnc(N(C)C)nc3)CC2)c2sccn12`, the “Percent Effect” value is listed as 121.8%.

For `CC(C)n1cc2cc(NC(=O)CCS(C)(=O)=O)ccc2n1`, the “Percent Effect” value is reported as -1.641%.

In the case of `COc1cccc(OC)c1C(C(=O)O)N(C)Cc1c(C)n[nH]c1C` (stereo not drawn), the “Percent Effect” value turned out to be -9.19%.

As for `O=C1[C@H]2CC[C@H](CN(Cc3nnc(C4CC4)o3)C2)N1Cc1cscn1`, the “Percent Effect” value was found to be 105.2%.

Regarding `Cc1cc(CNC(=O)NC(C)c2ccncc2)no1` (stereo not drawn), the “Percent Effect” value was found to be -0.1893%.

On to `CN(Cc1ccncc1)C(=O)NCc1cn(-c2ccccc2)nn1`, for which the “Percent Effect” value is listed as -7.371%.

Take `CCc1ccc(NC(=O)N2C[C@H]3C[C@H](C(=O)NC)[C@@H](C2)O3)cc1`: the “Percent Effect” value is reported as -8.923%.

Take `Cc1cccc(-c2nc(C)nn2CN2CCN(c3ncccn3)CC2)c1`: the “Percent Effect” value is -20.31%.

Regarding `CN(C(=O)C1CCCC1)C(c1cccc(F)c1)c1ccccn1` (stereo not drawn), the “Percent Effect” value was determined as 96.46%.

Consider `N#CCCN(Cc1ccco1)C(=O)c1ccc(OCC2CC2)cc1`, for which the “Percent Effect” value is listed as 40.98%.

On to `CN(C)C1Cc2ccccc2N(S(=O)(=O)c2ccc(C#N)cc2)C1` (stereo not drawn), for which the “Percent Effect” value is -15.49%.

Regarding `CO[C@@H]1CCN(Cc2ccoc2)C[C@@H]1Cc1ccccc1.O=C(O)C(F)(F)F`, the “Percent Effect” value stood at 89.22%.

In the case of `CCCC(=O)Nc1ccc(CC(=O)N(CC)CC2CCCCO2)cc1` (stereo not drawn), the “Percent Effect” value is -7.616%.

For the compound `CC(C)N(C)Cc1cncc2c1CCN(C(=O)c1ccccc1F)C2.Cl.Cl`, the “Percent Effect” value is -2.748%.

Turning to `Cc1ccc(N2CCN(C(=O)C(O)c3cccc(Cl)c3)CC2=O)cc1` (stereo not drawn), the “Percent Effect” value is reported as -0.06478%.

Take `COc1cc2cc(C(=O)NC(C)C(=O)O)n(C)c2c(OC)c1OC` (stereo not drawn): the “Percent Effect” value is reported as 0.3251%.

For the compound `COC(=O)c1cccn1C1CCN(C(=O)c2cc(F)ccc2F)CC1`, the “Percent Effect” value is 16.29%.
